# Measurements as given in PubChem BioAssay.
# Several values for one entry are separate records, joined by “and”; a condition that tells them apart may be missing. Identical values can stand only once. Activity calls are given as the source filed them. Unless noted, no stated cut-off is given here; in the data, active means nuclear beta-catenin stimulation mostly above about 4.2% (no sharp cut-off); inactive means mostly below about 10%.
# Tests used:
# [1] = stimulators of nuclear beta-catenin in C2C12, primary screen, imaging, WNT3A-conditioned medium, mouse C2C12, NPC library (AID 1117326); details: stronger effect = higher value
# [2] = stimulators of insulin release from INS-1E, primary screen, cell-based, 5 mM glucose, NPC library (AID 1117329;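 active means compound raises insulin release from rat beta cells at 5 mM glucose, no numeric limit stated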); details: rat INS-1E insulin secretion, at 10 µM, stronger effect = higher value
# [3] = growth inhibition of GSK3B-pretreated HCT116 cells – cell-based, CellTiter-Glo, 0.2 to 20 µM (AID 1117336;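 active means compounds lowering colon cancer cell viability after pretreatment blocking the GSK3B kinase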); details: HCT116 viability after GSK3B inhibitor, at 20 µM, stronger effect = higher value
# [4] = inhibition of endothelial tube formation, primary screen, imaging, VEGF stimulated, CD31 staining, tube area, NPC library (AID 1117340;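 active means compound that reduces growth-factor-driven endothelial tube area in a mixed cell culture, no cutoff stated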); details: VEGF-stimulated ADSC/ECFC co-culture, at 10 µM, stronger effect = higher value
# [5] = glucagon-like peptide 1 release enhancers, primary assay, NCI-H716 cell line, NPC library (AID 1117341;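 active means compound raises GLP1 secretion from the human gut endocrine cells, with no numeric limit stated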); details: NCI-H716 cells, at 10 µM, stronger effect = higher value
# [6] = HCT116 colon cancer cell growth inhibition, primary screen, CellTiter-Glo luminescence, NPC library (AID 1117342;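 active means compounds that lower survival of HCT116 colon cancer cells in the luminescence readout, no numeric limit stated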); details: at 20 µM (top of the series)
# [7] = CellTiter-Glo luminescent readout of SW480 viability loss, NPC library primary (AID 1117343;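 active means compounds that lower viability of the colon cancer cells in the luminescence readout, with no numeric limit stated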); details: CellTiter-Glo luminescence; at 20 µM (top of the series) unless noted
# [8] = decreased DLD-1 cellular survival, CellTiter-Glo luminescent readout, NPC compound collection, primary HTS (AID 1117346;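 active means compounds that lower survival of DLD-1 colon cancer cells in the luminescence readout, no cutoff given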); details: DLD-1 viability, CellTiter-Glo luminescence; at 20 µM (top of the series)
# [9] = differential killing of epithelial or mesenchymal cells, primary screen, imaging, PC-3E GFP, TEM4-18 mCherry, co-culture (AID 1345086;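 active means compounds killing one labelled cell type while sparing the other, by normalised counts and ratio limits, not self-fluorescent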;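 on all read-outs here: cells exposed to compound for 72 h before imaging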;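 on red/green cell ratio (normalised): normalised mesenchymal count divided by normalised epithelial count so high means epithelial killing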); details: imaging cell counts, at 1 µM; for red/green cell ratio (normalised): actives lie on both sides, counts scaled to control wells, 1 = unselective
# [10] = sensitizers of A549 cells to miR-34 induction, primary screen, imaging, A549 dox-inducible miR-34, nuclei and caspase counts (AID 1347080;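 active means compounds whose cell count with miR-34 switched on is under 0.7 times the count with it off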); details: A549 miR-34 inducible, Hoechst nuclei count, 48 h
# [11] = biological target: NAD(+) hydrolase SARM1 (Homo sapiens) (UniProt Q6SZW1); test: SARM1 TIR NADase inhibitors, cell lysate, NAD-Glo luminescence (AID 1508614;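 active means compound whose remaining NAD level is above about 45 nM, limit read from the data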); details: SAM-TIR HEK293T lysate NADase, at 1 µM, stronger effect = higher value
# [12] = hESC survival regulators, cell-based (AID 493140; call rule not given here;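 further: cells exposed to compounds for four days before counting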); details: human embryonic stem cell survival screen; stronger effect = higher value
# [13] = liver-stage malaria parasite growth inhibition, primary screen, cell-based, HepG2, luciferase luminescence, HepG2 viability (AID 624349; in the data active means parasite load remaining mostly below about 12%, no sharp cut-off; inactive means mostly above about 10%;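 further: 100% = mean of DMSO negative control wells on the same plate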); details: P. berghei liver stage in HepG2, luciferase luminescence, concentration not given here; parasite load remaining: stronger effect = lower value; viability: measured here: HepG2 viability without parasites
# [14] = survival rescue of mitochondrial mutant cells in low glucose, primary screen, MELAS cybrids, Rieske KO mouse fibroblasts, CellTiter-Glo (AID 1508586;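 active means mean z-score across replicates of 1.96 or higher in either the MELAS or the Rieske mutant cell line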;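 further: z relative to plate mean and SD of compound and empty wells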)
# [15] = measured here: epithelial PC-3E GFP cell survival
# [16] = measured here: mesenchymal TEM4-18 mCherry cell survival
# [17] = stronger effect = lower value, cell number ratio, induced over uninduced
# [18] = measured here: relative caspase fold change +Dox/-Dox
# [19] = measured here: total cells with miR-34 induction, stronger effect = lower value
# [20] = measured here: total cells without miR-34 induction
# Chain of NAD(+) hydrolase SARM1 (Homo sapiens) (Q6SZW1 whole entry, looked up): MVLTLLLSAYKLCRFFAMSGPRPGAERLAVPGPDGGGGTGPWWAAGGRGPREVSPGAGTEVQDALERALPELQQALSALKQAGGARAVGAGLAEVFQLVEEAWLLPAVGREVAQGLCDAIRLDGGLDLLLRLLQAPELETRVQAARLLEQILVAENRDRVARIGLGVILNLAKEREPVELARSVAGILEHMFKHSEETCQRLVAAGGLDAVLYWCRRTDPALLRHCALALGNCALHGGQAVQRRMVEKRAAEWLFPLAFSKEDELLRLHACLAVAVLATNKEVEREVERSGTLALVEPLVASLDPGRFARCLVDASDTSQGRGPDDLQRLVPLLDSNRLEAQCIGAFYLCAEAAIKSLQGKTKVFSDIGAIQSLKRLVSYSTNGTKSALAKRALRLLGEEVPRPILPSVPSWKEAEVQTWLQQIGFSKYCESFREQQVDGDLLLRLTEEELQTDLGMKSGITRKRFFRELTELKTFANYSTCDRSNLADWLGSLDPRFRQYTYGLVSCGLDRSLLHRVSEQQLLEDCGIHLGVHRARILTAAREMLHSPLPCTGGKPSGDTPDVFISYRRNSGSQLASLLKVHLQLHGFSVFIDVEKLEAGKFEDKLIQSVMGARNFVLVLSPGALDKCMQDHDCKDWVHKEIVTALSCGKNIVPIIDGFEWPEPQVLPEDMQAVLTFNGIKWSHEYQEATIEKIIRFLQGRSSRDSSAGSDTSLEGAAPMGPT
smiles,measurement,setting,value
Cc1cc2nc3ccc(=[N+](C)C)cc-3sc2cc1N,nuclear beta-catenin stimulation,[1]; at 10 µM,21.6% (inactive)
same,nuclear beta-catenin stimulation,"[1]; stimulation, at 2 µM",1%
same,insulin secretion stimulation,[2],-0.6% (inactive)
same,viability decrease,[3],90.5% (active)
same,tube area decrease,[4],108% (active)
same,GLP1 secretion stimulation,[5],-3.7% (inactive)
same,inhibition of viability,[6],82.7% (active)
same,viability decrease (inhibition),[7],85% (active)
same,viability decrease (inhibition),[8],38.4% (inactive)
same,red/green cell ratio (normalised),[9],1.59 (inactive)
same,normalised cell number,[9]; [15],0.17
same,normalised cell number,[9]; [16],0.28
same,fold change,[10]; [17],1.11 (inactive)
same,fold change,[10]; [18],1.04
same,cell count,[10]; [19],2760
same,cell count,[10]; [20],2500
same,remaining NAD,[11],10 nM (inactive)
O=S(=O)(O)CCCS(=O)(=O)O,nuclear beta-catenin stimulation,[1]; at 10 µM,-2.1% (inactive)
same,nuclear beta-catenin stimulation,"[1]; stimulation, at 2 µM",-0.3%
same,insulin secretion stimulation,[2],2.9% (inactive)
same,viability decrease,[3],-15.7% (inactive)
same,tube area decrease,[4],-1.1% (inactive)
same,GLP1 secretion stimulation,[5],-2.7% (inactive)
same,inhibition of viability,[6],-1.7% (inactive)
same,viability decrease (inhibition),[7],-9.3% (inactive)
same,viability decrease (inhibition),[8],-13.5% (inactive)
same,red/green cell ratio (normalised),[9],0.74 (inactive)
same,normalised cell number,[9]; [15],1.27
same,normalised cell number,[9]; [16],0.94
same,fold change,[10]; [17],0.939 (inactive)
same,fold change,[10]; [18],1.14
same,cell count,[10]; [19],9300
same,cell count,[10]; [20],9900
same,remaining NAD,[11],10 nM (inactive)
Cc1c(N)c(=O)n(-c2ccccc2)n1C,survival,[12],19.6 (inactive)
same,parasite load remaining,[13],27.9% (inactive) and 86.5% (inactive) and 114% (inactive)
same,viability,[13],47% and 66.5% and 89.3%
same,nuclear beta-catenin stimulation,[1]; at 10 µM,1.1% (inactive)
same,nuclear beta-catenin stimulation,"[1]; stimulation, at 2 µM",1.8%
same,insulin secretion stimulation,[2],-0.3% (inactive)
same,viability decrease,[3],-9.25% (inactive)
same,tube area decrease,[4],-13.4% (inactive)
same,GLP1 secretion stimulation,[5],1.1% (inactive)
same,inhibition of viability,[6],-5.1% (inactive)
same,viability decrease (inhibition),[7],45.9% (inactive)
same,viability decrease (inhibition),[8],10.9% (inactive)
same,red/green cell ratio (normalised),[9],0.99 (inactive)
same,normalised cell number,[9]; [15],1.14
same,normalised cell number,[9]; [16],1.13
same,fold change,[10]; [17],0.844 (inactive)
same,fold change,[10]; [18],1.06
same,cell count,[10]; [19],8260
same,cell count,[10]; [20],9790
same,z-score,"[14]; MELAS cybrid survival, CellTiter-Glo 48 h, stronger effect = higher value",-0.073 (inactive)
same,z-score,"[14]; Rieske KO mouse fibroblast survival, CellTiter-Glo 72 h",-0.119
CNC(=O)c1c(I)c(NC(C)=O)c(I)c(C(=O)O)c1I,nuclear beta-catenin stimulation,[1]; at 10 µM,0.7% (inactive)
same,nuclear beta-catenin stimulation,"[1]; stimulation, at 2 µM",0.8%
same,insulin secretion stimulation,[2],0.9% (inactive)
same,viability decrease,[3],-4.1% (inactive)
same,tube area decrease,[4],4.3% (inactive)
same,GLP1 secretion stimulation,[5],0.4% (inactive)
same,inhibition of viability,[6],13.4% (inactive)
same,viability decrease (inhibition),[7],0.4% (inactive)
same,viability decrease (inhibition),[8],-2.95% (inactive)
same,red/green cell ratio (normalised),[9],0.78 (inactive)
same,normalised cell number,[9]; [15],1.25
same,normalised cell number,[9]; [16],0.97
same,fold change,[10]; [17],0.982 (inactive)
same,fold change,[10]; [18],0.852
same,cell count,[10]; [19],9390
same,cell count,[10]; [20],9560
same,remaining NAD,[11],10 nM (inactive)
Cc1cccc(C)c1NC(=O)c1ccccc1C(=O)O,nuclear beta-catenin stimulation,[1]; at 10 µM,0.1% (inactive)
same,nuclear beta-catenin stimulation,"[1]; stimulation, at 2 µM",0.7%
same,insulin secretion stimulation,[2],-0.4% (inactive)
same,viability decrease,[3],-4.6% (inactive)
same,tube area decrease,[4],-28.9% (inactive)
same,GLP1 secretion stimulation,[5],1.9% (inactive)
same,inhibition of viability,[6],3.1% (inactive)
same,viability decrease (inhibition),[7],49.6% (inactive)
same,viability decrease (inhibition),[8],17.1% (inactive)
same,red/green cell ratio (normalised),[9],0.84 (inactive)
same,normalised cell number,[9]; [15],0.94
same,normalised cell number,[9]; [16],0.79
same,fold change,[10]; [17],0.96 (inactive)
same,fold change,[10]; [18],0.664
same,cell count,[10]; [19],8770
same,cell count,[10]; [20],9130
same,remaining NAD,[11],10 nM (inactive)
